Test results: the supplement of paper PMC10981050
Values joined by “and” are separate entries in the source; they are usually repeats but may differ in a detail not shown here. Identical values can stand only once. Counter-ions that a name gives are not always drawn.

Key:
Assay in all cases: cell viability relative to vehicle control; higher = less cytotoxic
Conditions in all cases: 10 µM
K562 = tested on: K562
How it was run: (§1)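 Mutant clones made by CRISPR editing and their isogenic wild-type counterparts, from four leukaemia lines, were exposed to a single 10 µM dose of each library compound for 48 h. The supernatant was then removed and CellTiter-Glo luminescence was read. Viability was reported as percent of the on-plate vehicle control.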

MARIMO = tested on: MARIMO
How it was run: as §1

MOLM14 = tested on: MOLM14
How it was run: as §1

OCI-AML2 = tested on: OCI-AML2
How it was run: as §1

Row | Structure (SMILES) | cell viability (K562; SRSF2 genotype: SRSF2 P95H/wt) | cell viability (K562; SRSF2 genotype: SRSF2 wt/wt) | cell viability (MARIMO; SRSF2 genotype: SRSF2 P95H/wt) | cell viability (MARIMO; SRSF2 genotype: SRSF2 wt/wt) | cell viability (MOLM14; SRSF2 genotype: SRSF2 P95H/wt) | cell viability (MOLM14; SRSF2 genotype: SRSF2 wt/wt) | cell viability (OCI-AML2; SRSF2 genotype: P95H/wt) | cell viability (OCI-AML2; SRSF2 genotype: wt/wt)
1 | O=c1c(O)c(-c2ccc(O)cc2)oc2cc(O)cc(O)c12 [Kaempferol] | 96.1% and 106% | 108% | 98.1% | 117% | 57.4% | 68% | 81.7% | 67.5%
2 | CCCCCCCCCCC[C@@H](C[C@@H]1OC(=O)[C@H]1CCCCCC)OC(=O)[C@H](CC(C)C)NC=O [Orlistat (Alli, Xenical)] | 75.8% and 85.2% | 76.8% | 41.8% | 64.9% | 75.3% | 73.4% | 49.6% | 86.8%
3 | CCCCCCC=CCCCCCCCc1cccc(O)c1C(=O)O [Ginkgolic Acid] | 103% and 101% | 104% | 108% | 110% | 109% | 107% | 100% | 106%
4 | CN(CC(=O)N(Cc1ccc(C2CCCCC2)cc1)c1ccc(C(=O)O)cc1)S(=O)(=O)c1c(F)c(F)c(F)c(F)c1F | 10.6% and 6.35% | 7.31% | 10.3% | 2.43% | 0.37% | 0.15% | 0.12% | 0.08%
5 | C=CC(=O)Nc1cc(N2CCN(CC)CC2)ccc1Nc1cc(N(C)C(=O)Nc2c(Cl)c(OC)cc(OC)c2Cl)ncn1 | 26.8% and 16.8% | 28.7% | 37.6% | 31.7% | 0.69% | 0.44% | 1.37% | 1.1%
6 | C=C1[C@H](CO)[C@@H](O)C[C@@H]1n1cnc2c(=O)[nH]c(N)nc21 [Entecavir] | 109% and 104% | 103% | 94.8% | 101% | 101% | 106% | 79.5% | 93.7%
7 | COC(=O)CC1CC(c2ccc(O)cc2)=NO1 (stereo not drawn) | 113% and 102% | 104% | 102% | 112% | 77.1% | 102% | 104% | 103%
8 | CCCCC(CC)COC(=O)C=Cc1ccc(OC)cc1 (stereo not drawn) [Octinoxate] | 106% and 102% | 103% | 96.9% | 109% | 99.5% | 108% | 90.2% | 93.4%
9 | COc1cc(C(=O)NC2CCN(C)CC2)ccc1Nc1ncc2c(n1)N(C1CCCC1)CC(F)(F)C(=O)N2C | 24.5% and 48.3% | 44.6% | 31.6% | 26.3% | 15% | 5.38% | 4.16% | 9.85%
10 | CC1(C)CC[C@]2(C(=O)O)[C@H](O)C[C@]3(C)C(=CC[C@@H]4[C@@]5(C)CC[C@H](O)C(C)(C)[C@@H]5CC[C@]43C)[C@H]2C1 [Echinocystic acid] | 93.8% and 87.5% | 89% | 87.1% | 99.2% | 85.1% | 90.4% | 82.8% | 94.6%
11 | CCOC(=O)C1=C(C)NC(C)=C(C(=O)OCC)C1c1ccccc1/C=C/C(=O)OC(C)(C)C [Lacidipine (Lacipil, Motens)] | 51% and 64.8% | 53.2% | 53.8% | 40.3% | 49.7% | 39.8% | 44% | 42.9%
12 | CCCCCCCCCCCCCCCC(=O)OCC [Ethyl palmitate] | 101% | 97.9% | 103% | 106% | 106% | 101% | 98% | 107%
13 | COc1cc(F)c(F)c(Nc2ccc(I)cc2F)c1NS(=O)(=O)C1(C[C@H](O)CO)CC1 [Refametinib (RDEA119, Bay 86-9766)] | 53.8% and 59.1% | 62.1% | 31.8% | 33% | 30.7% | 22.7% | 35.4% | 35.1%
14 | CCC[C@H](N[C@H]1CCc2cc(F)cc(F)c2C1)C(=O)Nc1cn(C(C)(C)CNCC(C)(C)C)cn1 | 78% and 88.1% | 88.7% | 74.3% | 86.2% | 78% | 88.8% | 73.3% | 72.3%
15 | CNS(=O)(=O)CCc1ccc2[nH]cc(C3CCN(C)CC3)c2c1 [Naratriptan HCl] | 104% and 100% | 104% | 97.3% | 110% | 107% | 104% | 102% | 113%
16 | c1ccc2c(Oc3nc(Nc4ccc(N5CCOCC5)cc4)c4ncn(C5CCCCC5)c4n3)cccc2c1 [Purmorphamine] | 91.9% and 105% | 98.2% | 86.5% | 94.4% | 45.9% | 48.7% | 58.9% | 64%
17 | COc1ccc(C(=O)C2CCN(CC(=O)N(Cc3nc4c(c(=O)[nH]3)COCC4)CC3CC3)CC2)cc1 | 110% and 104% | 102% | 108% | 110% | 109% | 102% | 98.8% | 109%
18 | O=C(NCCS(=O)(=O)c1ccc(C(F)(F)F)cn1)c1ccc(Cl)cc1 | 103% and 96.6% | 102% | 91.2% | 102% | 102% | 99.2% | 91.7% | 102%
19 | CO[C@H]1C[C@@H]2CC[C@@H](C)[C@@](O)(O2)C(=O)C(=O)N2CCCC[C@H]2C(=O)O[C@H]([C@H](C)C[C@@H]2CC[C@H](n3cnnn3)[C@H](OC)C2)CC(=O)[C@H](C)/C=C(\C)[C@@H](O)[C@@H](OC)C(=O)[C@H](C)C[C@H](C)/C=C/C=C/C=C/1C [Zotarolimus (ABT-578)] | 67.9% and 74.2% | 66.1% | 77% | 76.9% | 60.8% | 56.5% | 64.2% | 61.1%
20 | Cc1ccc(NS(=O)(=O)c2ccc3c(c2)C2C=CCC2C(c2ccc(C(=O)O)cc2)N3)cc1C (stereo not drawn) | 108% and 98.9% | 110% | 102% | 101% | 106% | 104% | 103% | 117%
21 | CCCOc1ccc2c(c1)CC[C@@H]1[C@@H]2CC[C@]2(C)[C@@H](OC)CC[C@@H]12 [Promestriene] | 86.2% and 89.4% | 94.1% | 76.6% | 89.8% | 83.1% | 97.2% | 59.6% | 66.2%
